Measured values as given in PubChem BioAssay.
Unmarked numbers belong to inactive results. No rule for the calls is given here.

Molecular target: Pantothenate synthetase (Mycobacterium tuberculosis (strain ATCC 25618 / H37Rv)) (UniProt P9WIL5)
Experiment: Coupled enzyme confirmation of inhibitors against recombinant Mtb PanC (AID 375);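 also: 0% = full reaction with vehicle and 100% = no enzyme background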
Conditions: coupled enzyme assay; at 10 µM, hits give high values

Chain of Pantothenate synthetase (Mycobacterium tuberculosis (strain ATCC 25618 / H37Rv)) (P9WIL5 whole entry, looked up): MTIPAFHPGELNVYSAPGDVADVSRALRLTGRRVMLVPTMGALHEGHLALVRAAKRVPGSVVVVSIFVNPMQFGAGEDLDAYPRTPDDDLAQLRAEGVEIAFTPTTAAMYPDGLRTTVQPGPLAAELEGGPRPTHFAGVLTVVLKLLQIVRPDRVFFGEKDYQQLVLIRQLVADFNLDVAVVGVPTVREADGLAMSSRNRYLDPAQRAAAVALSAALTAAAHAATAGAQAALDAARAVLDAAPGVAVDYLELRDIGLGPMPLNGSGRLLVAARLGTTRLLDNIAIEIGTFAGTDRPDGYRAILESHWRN

Question: Which inhibition does the source give for `Cc1occc1C(=O)N1CCN(c2ncccn2)CC1` here?
Answer: The inhibition was 6%.

Question: For `CCOC(=O)c1oc2ccccc2c1CSc1nnnn1-c1ccc(C)cc1`, which inhibition is on record?
Answer: Its inhibition is 1%.

Question: `c1cnc2c(SCc3ccc(-c4nnco4)cc3)cccc2c1` was tested. Which inhibition did it give?
Answer: Its inhibition is 2%.

Question: With `CN(C)c1ccc(CNn2cnnc2)cc1` as the compound, how does the inhibition read?
Answer: The inhibition was 2%.

Question: For `CCOC(=O)c1ccc(NCc2nc3ccccc3[nH]2)cc1`, which inhibition is on record?
Answer: Its inhibition is 4%.

Question: With `COc1ccc(NC(=O)CSc2nc3c(c(=O)n2-c2ccc(F)cc2)SCC3)cc1` as the compound, how does the inhibition read?
Answer: The inhibition was 0%.

Question: For `Nc1nc(-c2ccccc2Br)cs1`, which inhibition is on record?
Answer: The inhibition was 3%.

Question: `Cc1cc(O)c(C(C)C)cc1N=C1CSC(=O)N1` was tested. Which inhibition did it give?
Answer: Its inhibition is 0%.

Question: How did the inhibition turn out when `COc1ccc(-n2c(SCC(=O)c3c(N)n(C)c(=O)n(C)c3=O)nc3ccccc32)cc1` was run?
Answer: Its inhibition is 0%.

Question: Which inhibition does the source give for `C[C@]12CC[C@@H]3c4ccc(OS(=O)(=O)O)cc4CC[C@H]3[C@@H]1CCC2=O` here?
Answer: Its inhibition is 0%.

Question: For `CCOc1ccccc1OCC(=O)Nc1nnc(COC)s1`, which inhibition is on record?
Answer: Its inhibition is 4%.

Question: With `OCC(O)CN1CCN(c2ccccc2)CC1` (stereo not drawn) as the compound, how does the inhibition read?
Answer: The inhibition was 0%.

Question: Which inhibition does the source give for `O=C(CCCCC(=O)NCc1cccs1)NCc1cccs1` here?
Answer: The inhibition was 8%.

Question: For `CCOc1ccc(C(CC(=O)O)NC(=O)c2ccco2)cc1OC` (stereo not drawn), which inhibition is on record?
Answer: Its inhibition is 2%.

Question: How did the inhibition turn out when `CSc1ccccc1N=CC1=C(O)CC(C)(C)CC1=O` was run?
Answer: The inhibition was 0%.

Question: Which inhibition does the source give for `O=S(=O)(c1ccc(S(=O)(=O)N(Cc2ccco2)Cc2ccccc2Cl)cc1)N1CCCC1` here?
Answer: The inhibition was 0%.

Question: `COc1ccc(-n2c(=O)[nH]cc(C(=O)Nc3ccc(NC(C)=O)cc3)c2=O)cc1` was tested. Which inhibition did it give?
Answer: Its inhibition is 6%.

Question: Which inhibition does the source give for `COc1cc(CN2CCSCC2)cc(OC)c1OC` here?
Answer: The inhibition was 0%.
